CYP2C9 activ: CYP2C9 (human) activation; activation factor at 5 µM; actives 1.4% (n = 96,000); recombinant CYP2C9, luciferin-H conversion, luminescence; stronger effect = higher value; factor 1 = untreated enzyme, 0 = blocked; P11712;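 active = activation factor of 2 or more for CYP2C9 at a 5 µM dose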;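 note: 0 = sulfaphenazole-blocked wells and 1 = vehicle-only wells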
Target sequence (P11712 whole entry, looked up): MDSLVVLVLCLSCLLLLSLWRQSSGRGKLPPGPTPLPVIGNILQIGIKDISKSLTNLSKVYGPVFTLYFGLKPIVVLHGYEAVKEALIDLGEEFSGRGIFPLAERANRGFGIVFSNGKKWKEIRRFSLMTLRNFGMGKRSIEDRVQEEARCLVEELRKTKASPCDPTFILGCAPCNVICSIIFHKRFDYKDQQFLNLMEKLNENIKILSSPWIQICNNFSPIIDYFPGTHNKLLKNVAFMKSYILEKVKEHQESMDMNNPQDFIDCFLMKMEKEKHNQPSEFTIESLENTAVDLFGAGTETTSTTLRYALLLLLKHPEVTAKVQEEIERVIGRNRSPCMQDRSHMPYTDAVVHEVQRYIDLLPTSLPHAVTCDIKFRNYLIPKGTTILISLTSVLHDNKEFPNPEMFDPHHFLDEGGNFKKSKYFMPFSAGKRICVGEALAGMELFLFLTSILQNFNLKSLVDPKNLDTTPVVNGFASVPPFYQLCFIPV
CYP2C19 inh: human CYP2C19 inhibition; inhibition, % at 5 µM; CYP2C19 Supersomes, luciferin-H EGE luminescence, 30 min; P33261; actives 21% (n = 96,000);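 active = CYP2C19 inhibition above a set limit at 5 µM in the primary screen, cut at about 50% in these data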;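 note: plate controls were negative control wells for no effect and 2.5 mM tranylcypromine positive control for full effect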
CYP2C9 inhib: human CYP2C9 inhibition | P11712 | inhibition, % at 5 µM | CYP2C9 Supersomes, luciferin-H conversion, luminescence | actives 20% (n = 96,000);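 active = blocking of liver enzyme CYP2C9 beyond about 50% at 5 µM, limit read from the data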
CYP2C19 activ: cytochrome P450 2C19 (human) activation | 96,000 tested, under 10 active | P33261 | recombinant CYP2C19, luciferin-H EGE luminescence; stronger effect = higher value; 0 = fully inhibited enzyme, 1 = untreated enzyme | activation factor at 5 µM;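 active = activation factor of at least 2 at 5 µM in the primary screen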;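 note: 0 = wells with 2.5 mM tranylcypromine and 1 = vehicle-only wells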
CD11b adhes enh: CD11b/CD18-fibrinogen binding enhancement; P05107+P11215; K562 CD11b/CD18 adhesion to fibrinogen, ATPlite luminescence; activation, % at 10 µM; actives 0.07% (n = 93,000); AID 1499;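 active = 10 µM primary screen giving 50% or more activity, confirmed by 40% or more on retest at that dose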
CD11b adhes inh: CD11b/CD18-fibrinogen binding inhibition; P05107+P11215; K562 CD11b/CD18 adhesion to fibrinogen, ATPlite luminescence; Mn2+ added to activate the integrin; inhibition, % at 10 µM; actives 0.54% (n = 93,000);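 active = primary inhibition of 50% or more at 10 µM, then 40% or more on retest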
* hit, by the source's call. The list is not random: actives were taken first. Their share in the collection is about 28%.

Screening Cc1cc(C)c(NC(=O)Cn2cc3c(n2)CCCC3)c(C)c1 returned CYP2C9 activ 1.1, CYP2C19 inh 8.4, CYP2C9 inhib -11.1, CYP2C19 activ 0.9, CD11b adhes enh -5.4 and CD11b adhes inh -8.5.
Cc1ccc(N2CC(C(=O)Nc3ccncc3)CC2=O)cc1 (stereo unspecified) was read as CYP2C9 activ 0, CYP2C19 inh 97.6*, CYP2C9 inhib 98.6*, CYP2C19 activ 0, CD11b adhes enh 1.2 and CD11b adhes inh -1.4.
Screening Cc1ccc(N(C)C(=O)N2CCN(S(=O)(=O)c3ccc4ccccc4c3)CC2)cc1 returned CYP2C9 activ 0.7, CYP2C19 inh 56.8*, CYP2C9 inhib 33.9, CYP2C19 activ 0.4, CD11b adhes enh 0.9 and CD11b adhes inh -13.4.
For Cc1cccc(Nc2ncccc2C(=O)NCc2cccs2)c1C the results were CYP2C9 activ 0.4, CYP2C19 inh 33.7, CYP2C9 inhib 56.7* and CYP2C19 activ 0.7.
`C/C=C(\C)CN1CCN(c2ccccc2F)CC1` gave CYP2C9 activ 0.8, CYP2C19 inh 72.7*, CYP2C9 inhib 22.9, CYP2C19 activ 0.3, CD11b adhes enh -2.8 and CD11b adhes inh -24.1.
`O=C(O)CC(c1ccc(Cl)cc1)n1cccc1` (stereo unspecified) gave CYP2C9 activ 0.9, CYP2C19 inh -10.1, CYP2C9 inhib 8.8 and CYP2C19 activ 1.1.
`CC(C)C(OC(=O)c1cccs1)C(=O)NCc1ccco1` (stereo unspecified) gave CYP2C9 activ 0.6, CYP2C19 inh 59.8*, CYP2C9 inhib 41.9, CYP2C19 activ 0.4, CD11b adhes enh -2.5 and CD11b adhes inh -13.4.
Screening O=C1c2ccccc2C(=O)C1c1ccncc1 returned CYP2C9 activ 0.1, CYP2C19 inh 48.7, CYP2C9 inhib 91.4*, CYP2C19 activ 0.5, CD11b adhes enh -4.8 and CD11b adhes inh 22.7.
For CCOc1cccc(C(=O)Nc2ccc(N3CCN(S(C)(=O)=O)CC3)cc2)c1 the results were CYP2C9 activ 0.5, CYP2C19 inh 34.5, CYP2C9 inhib 52.7*, CYP2C19 activ 0.7, CD11b adhes enh -3.0 and CD11b adhes inh -21.4.
COc1ccc(CCNC(=O)CN2CCC(C(N)=O)CC2)cc1 was read as CYP2C9 activ 1.2, CYP2C19 inh -18.6, CYP2C9 inhib -16.8, CYP2C19 activ 1.2, CD11b adhes enh 0.4 and CD11b adhes inh 0.4.
For CCOC(=O)C1C(=O)C=C(/C=C/c2ccccc2)CC1c1ccc(Cl)cc1 (stereo unspecified) the results were CYP2C9 activ 0.8, CYP2C19 inh 9.5, CYP2C9 inhib 21.4, CYP2C19 activ 0.9, CD11b adhes enh 3.9 and CD11b adhes inh 7.4.
`O=C(Cc1ccccc1)Nc1ccccc1C(=O)O` gave CYP2C9 activ 0.7, CYP2C19 inh -1.3, CYP2C9 inhib 34.9, CYP2C19 activ 1, CD11b adhes enh 12.4 and CD11b adhes inh 5.6.
Screening COc1ccc(N2CCN(C(=O)CNC(=O)Cn3c(C)cc4ccccc4c3=O)CC2)cc1 returned CYP2C9 activ 1.5, CYP2C19 inh -7.1, CYP2C9 inhib -46.4, CYP2C19 activ 1.1, CD11b adhes enh -3.5 and CD11b adhes inh 12.0.
For CN1CCN(C(=O)C2CCCCC2C(=O)O)CC1 (stereo unspecified) the results were CYP2C9 activ 1.1, CYP2C19 inh -1.1, CYP2C9 inhib -14.6, CYP2C19 activ 1, CD11b adhes enh -2.8 and CD11b adhes inh -20.4.
For O=C(N1CCOCC1)N(CCN1CCOCC1)Cc1cccc(Cl)c1 the results were CYP2C9 activ 1.1, CYP2C19 inh -0.9, CYP2C9 inhib -7.4, CYP2C19 activ 1, CD11b adhes enh -4.1 and CD11b adhes inh -2.2.
For CC(=O)N1C(=O)CC(C)N(C(C)=O)c2ccc([N+](=O)[O-])cc21 (stereo unspecified) the results were CD11b adhes enh 1.7 and CD11b adhes inh 2.3.
For CN(CCC#N)C(=O)CSc1ncnc2sc(-c3ccccc3)cc12 the results were CYP2C9 activ 0.5, CYP2C19 inh 40.0, CYP2C9 inhib 50.5*, CYP2C19 activ 0.6, CD11b adhes enh -1.6 and CD11b adhes inh -5.8.
Screening O=C(c1ccccc1)c1ccc(CN2C(=O)c3ccccc3C2=O)o1 returned CYP2C9 activ 0.2, CYP2C19 inh 90.8*, CYP2C9 inhib 85.0*, CYP2C19 activ 0.1, CD11b adhes enh 1.4 and CD11b adhes inh 3.5.
For O=C1COc2ccc(C(=O)c3ccccc3C(=O)NCc3ccccc3)cc2N1 the results were CYP2C9 activ 0.7, CYP2C19 inh 75.4*, CYP2C9 inhib 29.6, CYP2C19 activ 0.2, CD11b adhes enh -0.4 and CD11b adhes inh -13.1.
Screening CC1CN(C(=O)Cn2c(C(F)(F)F)nc3ccccc32)CC(C)O1 (stereo unspecified) returned CYP2C9 activ 1, CYP2C19 inh -0.6, CYP2C9 inhib 2.6, CYP2C19 activ 1, CD11b adhes enh -1.8 and CD11b adhes inh 6.1.
CC(C)(C)c1ccc(Cn2nnc3c(=O)[nH]c(C4CCCN(C(=O)Cc5cccs5)C4)nc32)cc1 (stereo unspecified) was read as CYP2C9 activ 0.4, CYP2C19 inh 28.4, CYP2C9 inhib 57.1*, CYP2C19 activ 0.7, CD11b adhes enh -5.4 and CD11b adhes inh 10.9.
CCn1c(CC(=O)Nc2ccccc2)nnc1SCC(=O)Nc1ccccc1C(=O)OC was read as CYP2C9 activ 1, CYP2C19 inh 1.4, CYP2C9 inhib 3.1, CYP2C19 activ 1, CD11b adhes enh 8.1 and CD11b adhes inh -11.4.
Screening CCc1cc(C)c(O)c(CC)n1 returned CYP2C9 activ 0.9, CYP2C19 inh 5.4, CYP2C9 inhib 10.8, CYP2C19 activ 0.9, CD11b adhes enh -3.9 and CD11b adhes inh -19.3.
`COc1ccc(NC(=O)c2ccc(CNc3c(NC4CCCCC4)c(=O)c3=O)cc2)c(OC)c1` gave CYP2C9 activ 0.3, CYP2C19 inh 14.8, CYP2C9 inhib 70.3*, CYP2C19 activ 0.9, CD11b adhes enh 24.6 and CD11b adhes inh -10.4.
For COc1ccc(/C=C2\C(=O)N(Cc3ccc(F)cc3)CC(=O)N2Cc2ccccc2)cc1 the results were CYP2C9 activ 0.1, CYP2C19 inh 72.0*, CYP2C9 inhib 88.4*, CYP2C19 activ 0.3, CD11b adhes enh 0.7 and CD11b adhes inh -8.6.
`O=C(COc1cc(Cl)c(Cl)cc1Cl)Nn1cnnc1` gave CYP2C9 activ 0.2, CYP2C19 inh 96.4*, CYP2C9 inhib 81.9*, CYP2C19 activ 0, CD11b adhes enh 0.2 and CD11b adhes inh -10.9.
For Cc1cc(C)c[n+](-c2nc3ccccc3nc2C(=C=[N-])C#N)c1 the results were CYP2C9 activ 0.9, CYP2C19 inh -3.2, CYP2C9 inhib 10.4, CYP2C19 activ 1, CD11b adhes enh -2.1 and CD11b adhes inh -15.9.
Screening Cc1ccc(OCC(=O)N2CCN(c3nnc(-c4ccccc4)c4ccccc34)CC2)cc1 returned CYP2C9 activ 0.6, CYP2C19 inh 46.7, CYP2C9 inhib 44.8, CYP2C19 activ 0.5, CD11b adhes enh 7.4 and CD11b adhes inh 8.1.
`CCCCn1c(N)c(NCC(C)C)c(=O)[nH]c1=O` gave CD11b adhes enh -1.4 and CD11b adhes inh 8.8.
`CC(=O)C1=C(N2CCCCC2)CCC1=O` gave CYP2C9 activ 1.1, CYP2C19 inh 3.2, CYP2C9 inhib -12.5, CYP2C19 activ 1, CD11b adhes enh -0.9 and CD11b adhes inh -30.9.
